Several values for one entry are separate records, joined by “and”; a condition that tells them apart may be missing. Identical values can stand only once. Activity calls are given as the source filed them.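 Rule for the calls, unless noted: active = thallium flux through the channel raised or lowered by more than 3 SD from vehicle-only wells, actives on both sides; inactive = the rest.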
Columns and labels:
[1] = liver-stage malaria parasite growth inhibition, primary screen, cell-based, HepG2, luciferase luminescence, HepG2 viability (AID 624349; in the data active = parasite load remaining mostly below about 12%, no sharp cut-off; inactive = mostly above about 10%;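 note: 100% = mean of DMSO negative control wells on the same plate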); conditions: P. berghei liver stage in HepG2, luciferase luminescence, concentration not given here; parasite load remaining: stronger effect = lower value; viability: measured here: HepG2 viability without parasites
[2] = Cy5 fluorescence interference with SSB-bound oligo, artefact control for HCV NS3 helicase inhibitor project, biochemical, NIH Clinical Collection, E. coli SSB (AID 743268; call rule not given here)
[3] = system: Hepatitis C virus NS3 helicase; experiment: HCV NS3 helicase inhibitors, primary screen, biochemical, fluorescence polarization, NIH Clinical Collection (AID 743270; call rule not given here); conditions: NS3 helicase binding to Cy5-dT15 DNA, stronger effect = higher value, concentration not given here
[4] = molecular target: Single-stranded DNA-binding protein (Escherichia coli (strain K12)) (UniProt P0AGE0); experiment: E. coli SSB displacement from DNA, counter-screen for HCV NS3 helicase inhibitor project, biochemical, fluorescence polarization, NIH Clinical Collection (AID 743271; in the data active = inhibition above about 28%); conditions: stronger effect = higher value, concentration not given here
[5] = fluorescence interference in NS3h assay format, artefact control for HCV NS3 helicase inhibitor project, biochemical, NIH Clinical Collection (AID 743272; call rule not given here;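 note: HCV NS3 helicase with a Cy5 labelled single stranded DNA probe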); conditions: fluorescence interference counterscreen, stronger effect = lower value
[6] = system: Neuropilin-2 / VEGF-C interaction (human); experiment: inhibitors of NRP2–VEGF-C binding, biochemical, microplate binding format, z-score (AID 743281; call rule not given here); conditions: microplate NRP2/VEGF-C binding assay; stronger effect = lower value
[7] = modulation of C. elegans fzo-1 (AID 1259413; call rule not given here;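 note: fzo-1 mutant C. elegans worms in liquid wells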); conditions: C. elegans fzo-1 modulator screen, mean read-out; stronger effect = higher value
F380Y = experiment: modulators of BK channel variants, profiling panel, selectivity assay, cell-based, U2OS BacMam, thallium flux, beta subunits (AID 1259406); conditions: at 30 µM;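 note: initial slope of Thallos dye fluorescence rise after thallium is added; log ratio against the mean of 0.3% DMSO vehicle wells on the same plate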
F380Y/beta1 = experiment: as above; conditions: at 30 µM
F380Y/beta2Delta = experiment: as above; conditions: at 30 µM
F380Y/beta4 = experiment: as above; conditions: at 30 µM
[8] = molecular target: Calcium-activated potassium channel subunit alpha-1 (Homo sapiens) + Leucine-rich repeat-containing protein 26 (Homo sapiens) (UniProt Q12791+Q2I0M4); experiment: as above; conditions: F380Y/Slo1WT/gamma1, at 30 µM
R275C = experiment: as above; conditions: at 30 µM
R275C/beta1 = experiment: as above; conditions: at 30 µM
R275C/beta2Delta = experiment: as above; conditions: at 30 µM
R275C/beta4 = experiment: as above; conditions: at 30 µM
R275C/Slo1WT/beta2 = experiment: as above; conditions: at 30 µM
[9] = sensitizers of A549 cells to miR-34 induction, primary screen, imaging, A549 dox-inducible miR-34, nuclei and caspase counts (AID 1347080;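 active = compounds whose cell count with miR-34 switched on is under 0.7 times the count with it off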); conditions: A549 miR-34 inducible, Hoechst nuclei count, 48 h
[10] = viability rescue of complex I mutant cybrids, primary screen, cell-based, galactose medium, ATP luminescence (AID 1645843;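 active = z-score of at least 1.8 in each of two replicates, scored against plate mean and spread of sample wells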;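 note: positive z means more ATP and so rescue of galactose-driven cybrid death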); conditions: complex I mutant cybrid cells, 72 h, stronger effect = higher value
[11] = survival rescue of mitochondrial mutant cells in low glucose, primary screen, MELAS cybrids, Rieske KO mouse fibroblasts, CellTiter-Glo (AID 1508586;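 active = mean z-score across replicates of 1.96 or higher in either the MELAS or the Rieske mutant cell line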;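 note: z relative to plate mean and SD of compound and empty wells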)
[12] = stronger effect = lower value, cell number ratio, induced over uninduced
[13] = measured here: relative caspase fold change +Dox/-Dox
[14] = measured here: total cells with miR-34 induction, stronger effect = lower value
[15] = measured here: total cells without miR-34 induction
[16] = MELAS cybrid survival, CellTiter-Glo 48 h, stronger effect = higher value
[17] = Rieske KO mouse fibroblast survival, CellTiter-Glo 72 h

Calcium-activated potassium channel subunit alpha-1 (Homo sapiens) + Leucine-rich repeat-containing protein 26 (Homo sapiens), sequence (Q2I0M4 whole entry, looked up, one chain of several): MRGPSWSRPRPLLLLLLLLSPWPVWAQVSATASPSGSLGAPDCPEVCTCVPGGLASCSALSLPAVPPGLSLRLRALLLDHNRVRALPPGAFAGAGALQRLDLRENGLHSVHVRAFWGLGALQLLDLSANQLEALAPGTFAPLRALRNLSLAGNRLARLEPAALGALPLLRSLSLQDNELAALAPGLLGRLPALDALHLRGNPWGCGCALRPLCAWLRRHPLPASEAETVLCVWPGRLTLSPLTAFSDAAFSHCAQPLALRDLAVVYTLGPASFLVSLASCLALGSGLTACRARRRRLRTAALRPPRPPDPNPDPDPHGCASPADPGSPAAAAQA

O=c1c(O[C@@H]2O[C@H](CO)[C@@H](O)[C@H](O)[C@H]2O)c(-c2ccc(O)c(O)c2)oc2cc(O)cc(O)c12
inactive: parasite load remaining [1] 52.7% | fluorescence ratio [2] 0.86 | inhibition [3] 2.77% | inhibition [4] 12.2% | fluorescence ratio [5] 0.99 | z-score [6] -0.152 | mean signal [7] 249 | log fold change Tl+ flux (F380Y) -0.0619 | log fold change Tl+ flux (F380Y/beta1) 0.0645 | log fold change Tl+ flux (F380Y/beta2Delta) -0.0137 | log fold change Tl+ flux (F380Y/beta4) -0.0759 | log fold change Tl+ flux [8] 0.0381 | log fold change Tl+ flux (R275C) 0.0103 | log fold change Tl+ flux (R275C/beta1) 0.0316 | log fold change Tl+ flux (R275C/beta2Delta) 0.0226 | log fold change Tl+ flux (R275C/beta4) 0.0307 | log fold change Tl+ flux (R275C/Slo1WT/beta2) -0.0065
69.6%: viability [1]

CNC(=O)Oc1ccc2c(c1)[C@]1(C)CCN(C)C1N2C (stereo partly specified)
inactive: parasite load remaining [1] 98.8% | fluorescence ratio [2] 1.1 | inhibition [3] 5.94% | inhibition [4] -0.1% | fluorescence ratio [5] 1.08 | z-score [6] -0.245 | mean signal [7] 259 | fold change [9, 12] 0.976 | z-score [10] -1.49 | log fold change Tl+ flux (F380Y) -0.0388 | log fold change Tl+ flux (F380Y/beta1) -0.0363 | log fold change Tl+ flux (F380Y/beta2Delta) -0.00825 | log fold change Tl+ flux (F380Y/beta4) 0.000651 | log fold change Tl+ flux [8] 0.0144 | log fold change Tl+ flux (R275C) -0.0205 | log fold change Tl+ flux (R275C/beta1) 0.00244 | log fold change Tl+ flux (R275C/beta2Delta) -0.0145 | log fold change Tl+ flux (R275C/beta4) 0.023 | log fold change Tl+ flux (R275C/Slo1WT/beta2) -0.0113
10600: cell count [9, 15]
84.5%: viability [1]
1.81: fold change [9, 13]
10400: cell count [9, 14]

C[n+]1ccccc1C=NO
11500: cell count [9, 14]
127%: viability [1]
4.73: fold change [9, 13]
inactive: parasite load remaining [1] 51.7% | fold change [9, 12] 0.861 | log fold change Tl+ flux (F380Y) -0.0173 | log fold change Tl+ flux (F380Y/beta1) 0.0118 | log fold change Tl+ flux (F380Y/beta2Delta) -0.00109 | log fold change Tl+ flux (F380Y/beta4) -0.0377 | log fold change Tl+ flux [8] -0.000474 | log fold change Tl+ flux (R275C) -0.00984 | log fold change Tl+ flux (R275C/beta1) 0.0135 | log fold change Tl+ flux (R275C/beta2Delta) 0.00623 | log fold change Tl+ flux (R275C/beta4) -0.0487 | log fold change Tl+ flux (R275C/Slo1WT/beta2) -0.0159
13300: cell count [9, 15]

O=C(OC1C[C@@H]2CC3C[C@H](C1)N2CC3=O)c1c[nH]c2ccccc12 (stereo partly specified)
72.3%: viability [1]
-0.707: z-score [11, 17]
inactive: parasite load remaining [1] 52.7% | fluorescence ratio [2] 1.02 | inhibition [3] -2.84% | inhibition [4] -2.76% | fluorescence ratio [5] 1 | z-score [6] -0.0143 | mean signal [7] 222 | z-score [11, 16] 0.403 | log fold change Tl+ flux (F380Y) 0.0495 | log fold change Tl+ flux (F380Y/beta1) 0.0612 | log fold change Tl+ flux (F380Y/beta2Delta) 0.0379 | log fold change Tl+ flux (F380Y/beta4) 0.00589 | log fold change Tl+ flux [8] -0.004 | log fold change Tl+ flux (R275C) -0.0531 | log fold change Tl+ flux (R275C/beta1) 0.0632 | log fold change Tl+ flux (R275C/beta2Delta) 0.00308 | log fold change Tl+ flux (R275C/beta4) 0.022 | log fold change Tl+ flux (R275C/Slo1WT/beta2) 0.011

CN(CCO)CC(O)Cn1cnc2c1c(=O)n(C)c(=O)n2C (stereo unspecified) (tested in a mixture with another compound)
inactive: parasite load remaining [1] 65% | fluorescence ratio [2] 0.97 | inhibition [3] -0.22% | inhibition [4] 0.39% | fluorescence ratio [5] 0.94 | z-score [6] -0.276 | mean signal [7] 208 | fold change [9, 12] 1.72 | z-score [10] 0.47 | log fold change Tl+ flux (F380Y) 0.0136 | log fold change Tl+ flux (F380Y/beta1) 0.0124 | log fold change Tl+ flux (F380Y/beta2Delta) -0.0171 | log fold change Tl+ flux (F380Y/beta4) 0.017 | log fold change Tl+ flux [8] 0.0349 | log fold change Tl+ flux (R275C) -0.0477 | log fold change Tl+ flux (R275C/beta1) 0.0362 | log fold change Tl+ flux (R275C/beta2Delta) -0.03 | log fold change Tl+ flux (R275C/beta4) -0.00112 | log fold change Tl+ flux (R275C/Slo1WT/beta2) 0.00717
0.852: fold change [9, 13]
66.2%: viability [1]
5120: cell count [9, 15]
8830: cell count [9, 14]

CCCc1nc(C(C)(C)O)c(C(=O)O)n1Cc1ccc(-c2ccccc2-c2nn[nH]n2)cc1
-0.184: z-score [11, 17]
9480 and 8420: cell count [9, 14]
10600 and 9810: cell count [9, 15]
inactive: parasite load remaining [1] 103% | fluorescence ratio [2] 1.02 | inhibition [3] 1.19% | inhibition [4] -0.1% | fluorescence ratio [5] 0.93 | fold change [9, 12] 0.897 and 0.859 | z-score [11, 16] 0.347 | z-score [10] 0.54 and -0.09 | log fold change Tl+ flux (F380Y) -0.0187 | log fold change Tl+ flux (F380Y/beta1) 0.00703 | log fold change Tl+ flux (F380Y/beta2Delta) 0.0323 | log fold change Tl+ flux (F380Y/beta4) -0.0244 | log fold change Tl+ flux [8] 0.0466 | log fold change Tl+ flux (R275C) 0.0686 | log fold change Tl+ flux (R275C/beta1) 0.00561 | log fold change Tl+ flux (R275C/beta2Delta) 0.0191 | log fold change Tl+ flux (R275C/beta4) -0.0131 | log fold change Tl+ flux (R275C/Slo1WT/beta2) -0.0157
2.28 and 0.39: fold change [9, 13]
69%: viability [1]

COc1cc(/C=C/c2ccc(O)cc2)cc(OC)c1
active: log fold change Tl+ flux (F380Y) -1.03 | log fold change Tl+ flux (F380Y/beta1) -0.986 | log fold change Tl+ flux (F380Y/beta2Delta) -1.01 | log fold change Tl+ flux (F380Y/beta4) -0.813 | log fold change Tl+ flux [8] -0.744 | log fold change Tl+ flux (R275C) -0.927 | log fold change Tl+ flux (R275C/beta1) -0.11 | log fold change Tl+ flux (R275C/Slo1WT/beta2) -0.108
inactive: parasite load remaining [1] 117% | fluorescence ratio [2] 0.96 | inhibition [3] 5.94% | inhibition [4] 9.14% | fluorescence ratio [5] 0.99 | z-score [6] -1.34 | mean signal [7] 227 | log fold change Tl+ flux (R275C/beta2Delta) -0.000996 | log fold change Tl+ flux (R275C/beta4) 0.05
70.6%: viability [1]
